# Several values for one entry are separate records, joined by “and”; a condition that tells them apart may be missing. Equal entries are not always repeated. About 610 (9.5%) of roughly 6,400 compounds were called active. This excerpt belongs to a sample that is enriched for actives. Unmarked numbers belong to inactive results. Cut-off read from the data, not from the text of the source: active = activity change below about -70%; inconclusive = no clear call, values can overlap the other calls; inactive = above that.
# Assay: T. gondii ME49Luc in HeLa cells, luciferase assay, 72 h, no IFN-y (AID 1259421)
# Conditions: hits give low values, concentration not given here
row,Structure (SMILES),"activity change, negative = inhibition"
1,CC#CC1(O)CCC2C3CCC4=CC(=O)CCC4=C3C(c3ccc(N(C)C)cc3)CC21C (centres undefined),32.4%
2,CC(=O)C(C#N)C(=O)Nc1cc(Br)ccc1Br (centres undefined),-2.2% and 12.8%
3,CCn1cc(-c2ccnc3[nH]c(-c4cccc(CN(C)C)c4)cc23)c(-c2ccc(NC(=O)N(C)C)cc2)n1,-82.3% (active)
4,O=C(c1ccc(Nc2nccc(-c3cc4ccccc4s3)n2)cc1)N1CCC(N2CCCC2)CC1,-80.6% (active) and -80.3% (active)
5,COc1cc(O)cc([C@@H]2CC(=O)c3c(O)cc(O[C@@H]4O[C@H](CO)[C@@H](O)[C@H](O)[C@H]4O[C@@H]4O[C@@H](C)[C@H](O)[C@@H](O)[C@H]4O)cc3O2)c1,4.15%
6,Cc1ccn(-c2cc(Cl)ccc2[C@@H](Oc2cc(-c3ccc(C[C@H](N)C(=O)O)cc3)nc(N)n2)C(F)(F)F)n1,16.1%
7,Cn1c(=O)c2c(ncn2CCOC(=O)C(C)(C)Oc2ccc(Cl)cc2)n(C)c1=O,7.49%
8,CC1(C)CC(=O)C(C2C3=C(CC(C)(C)CC3=O)Oc3ccccc32)C(=O)C1 (centres undefined),4.42% and -1.95%
9,C[C@H]1[C@H](OC(=O)CCC(=O)O)O[C@@H]2O[C@@]3(C)CC[C@H]4[C@H](C)CC[C@@H]1[C@@]24OO3,-80.6% (active)
10,CCCCCCCCCCCCCCCCCCCCCC(=O)O,-1.78%
11,O=c1cc(-c2ccccc2)oc2c(O)c(O)ccc12,-85.8% (active)
12,CN=C(NC#N)NCCSCc1csc(N=C(N)N)n1,21.3% and 9.18%
13,CCOC(=O)c1ccc(OCCC2CCN(c3ccc(C)nn3)CC2)cc1,9.97%
14,CN(C)C/C=C/C(=O)Nc1cc2c(Nc3ccc(F)c(Cl)c3)ncnc2cc1O[C@H]1CCOC1,-87.8% (active)
15,COc1ccc(CCN(C)CCCN2CCc3cc(OC)c(OC)cc3CC2=O)cc1OC,10.1%
16,O=C(O)CC(S)C(=O)O (centres undefined),11.1%
17,CCNC(=O)/C=C/c1cccc(Br)c1,53.2%
18,COc1ccnc(CS(=O)c2nc3ccc(OC(F)F)cc3[nH]2)c1OC (centres undefined),26.3% and 7.86%
19,NC1CCN(c2c(F)cc3c(=O)c(C(=O)O)cn(C4CC4)c3c2Cl)C1 (centres undefined),-79.3% (active)
20,Cc1csc(-c2nnc(Nc3ccc(Oc4ncccc4-c4ccnc(N)n4)cc3)c3ccccc23)c1,-85.1% (active)
21,COc1ccc(CCNCC(O)COc2cccc(C)c2)cc1OC (centres undefined),9.54%
22,CCC[C@H](Nc1nc(-c2ccc(NC(=O)NCC)c(OC)c2)ncc1C)c1cccnc1,-75.6% (active)

row,Structure (SMILES),"activity change, negative = inhibition"
1,COC(=O)C1=C(C)NC(C)=C(C(=O)NCCCN2CCC(c3ccccc3)(c3ccccc3)CC2)C1c1ccc([N+](=O)[O-])cc1 (centres undefined),-48.9%
2,CCC(=O)NS(=O)(=O)c1ccc(-c2c(-c3ccccc3)noc2C)cc1,23.5%
3,Cc1nccc2[nH]c(=O)ccc12,4.39%
4,CC[C@@H]1C(=O)N(C)c2cnc(Nc3ccc(C(=O)NC4CCN(C)CC4)cc3OC)nc2N1C1CCCC1,-62.8%
5,COc1nc2ccc(Br)cc2cc1[C@@H](c1ccccc1)[C@@](O)(CCN(C)C)c1cccc2ccccc12,48%
6,CCc1cnc(N2CCC(c3nc(COc4ccc(-n5cnnn5)cc4)cs3)CC2)nc1,-26.5%
7,N#C/C(=C/c1ccc(O)c(O)c1)C(=O)Nc1ccccc1,11.3%
8,CC(C)(C)C(=O)OCOP(=O)(COCCn1cnc2c(N)ncnc21)OCOC(=O)C(C)(C)C,-84.5% (active) and -86.9% (active)
9,CCC[C@@H]1C[C@@H](C(=O)N[C@@H](C2O[C@H](SC)[C@H](O)[C@@H](O)[C@H]2O)[C@H](C)Cl)N(C)C1 (some centres undefined),-0.424%
10,CCCCCCCC/C=C/CCCCCCCC(=O)NCc1ccc(O)c(OC)c1,6.46%
11,CCOC(=O)c1cc(C#N)c(N2CCC(C(=O)NS(=O)(=O)Cc3ccccc3)CC2)nc1C,13.4%
12,CN1CCc2nc(C(=O)N[C@H]3C[C@H](C(=O)N(C)C)CC[C@@H]3NC(=O)C(=O)Nc3ccc(Cl)cn3)sc2C1,9.11%
13,CC(=O)NCCc1c(Cc2ccccc2)[nH]c2ccccc12,-2.39%
14,COc1cc2c(cc1OC)C(c1ccc(N)cc1)=NNC(=O)C2,-18.7% and 7.52%
15,CCCCCCCCCCCCCCCC(=O)OC[C@H](NC(=O)C(Cl)Cl)[C@H](O)c1ccc([N+](=O)[O-])cc1,7.24% and 16.1%
16,N#C/C(=C/c1ccc(O)c(O)c1)C(N)=O,7.91%
17,CC1(C)Oc2ccc(C#N)cc2C(N2CCCC2=O)C1O (centres undefined),4.23%
18,O=c1cc[nH]c2cc(Cl)ccc12,10.2%
19,O=C(Nc1cn[nH]c1-c1nc2ccc(CN3CCOCC3)cc2[nH]1)NC1CC1,-84.3% (active)
20,COc1ccc2oc3ccccc3c(=O)c2c1,118%
21,CCCCS(=N)(=O)CC[C@H](N)C(=O)O (some centres undefined),0.306%
22,O=[N+]([O-])c1cc(Cl)ccc1S(=O)(=O)N1CCN(Cc2ccccc2)CC1,26.6%

# — PubChem BioAssay AID1259421 (Broad Institute, 2018)
